Shiga toxin inh: Shiga toxin inhibition; Vero cells, Shiga toxin protein synthesis inhibition reporter; inhibition, % at 38.7 µM; 290,000 compounds, 9.2% hits; in the data active means inhibition mostly above about 28%, no sharp cut-off; inactive means mostly below about 43%; further: 0% is about no effect
Pf growth 96h: P. falciparum growth inhibition at 96 hour, primary screen for plastid delayed-death inhibitors | P. falciparum luciferase reporter growth, 96 h | Potency, µM (highest dose often 28.7 µM), for the others: top-dose activity change, negative = inhibition, usual class: inhibitors | 320,000 compounds, 6.9% hits; further: potency means the concentration at half of the fitted maximal effect; on the % scale 0 is the no-effect control and ±100 the full control effect
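Infected RBCs, 2% Hct / 0.05% parasitemia final; luciferase-reporter P. falciparum; cpd 96 h, 37 C, 5% CO2; luciferase detection reagent; luminescence.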
Pf growth 48h: inhibits P. falciparum growth in the first generation, 48 h; P. falciparum luciferase growth in erythrocytes, 48 h; Potency, µM (highest dose often 28.7 µM), inactives show at the highest dose activity change, negative = inhibition, actives largely listed as inhibitors; 310,000 compounds, 5.9% hits; further: potency means the concentration at half of the fitted maximal effect; on the % scale 0 is the no-effect control and ±100 the full control effect
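Read-out is firefly luciferase luminescence from an integrated reporter in P. falciparum, so falling signal marks reduced parasite growth. Infected erythrocytes were at 2% hematocrit and 0.1% parasitemia (final) in Albumax-supplemented RPMI 1640.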
CHX counter: counter-screen hit for Shiga toxin inhibitors, cycloheximide; cell reporter, cycloheximide protein synthesis inhibition counterscreen; 300,000 compounds, 12% hits; max response, %; AID 2314; in the data active means max response mostly above about 13%, no sharp cut-off; inactive means mostly below about 14%; further: read at 38.3 µM for the half of the compounds with a filed dose; 0% is about no effect
LmPK inhibitor: blocks Leishmania mexicana pyruvate kinase activity; AID 1721; purified LmPK, Kinase-Glo ATP luminescence, 1 h; Potency, µM (series often up to 57.5 µM), for the others: at the top dose activity change, negative = inhibition, most hits filed as inhibitors; 290,000 compounds, 0.37% hits; further: potency means the concentration at half of the fitted maximal effect; on the % scale 0 is the no-effect control and ±100 the full control effect
Target sequence (Q27686 whole entry, looked up): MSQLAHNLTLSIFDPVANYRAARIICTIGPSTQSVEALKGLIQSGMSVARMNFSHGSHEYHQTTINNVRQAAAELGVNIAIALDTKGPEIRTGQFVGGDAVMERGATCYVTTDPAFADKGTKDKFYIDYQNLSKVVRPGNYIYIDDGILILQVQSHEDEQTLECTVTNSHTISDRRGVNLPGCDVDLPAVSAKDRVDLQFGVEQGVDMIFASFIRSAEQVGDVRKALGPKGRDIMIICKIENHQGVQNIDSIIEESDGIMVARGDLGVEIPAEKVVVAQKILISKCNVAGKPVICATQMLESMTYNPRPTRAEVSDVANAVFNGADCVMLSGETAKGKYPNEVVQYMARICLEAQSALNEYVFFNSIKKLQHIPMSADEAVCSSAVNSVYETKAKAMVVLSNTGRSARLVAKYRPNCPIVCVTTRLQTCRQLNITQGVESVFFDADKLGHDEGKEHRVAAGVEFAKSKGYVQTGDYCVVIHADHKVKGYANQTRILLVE
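Pyruvate kinase activity monitored as ATP production (luciferase luminescence). Conditions: 0.1 nM enzyme, 0.5 mM PEP, 0.1 mM ADP, 1 h, RT; normalized against uninhibited and no-enzyme wells.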
Active calls of the source: *; ? = inconclusive; . = no result shown; [ ] = another dose, or the depositor's remark. Sampled rows, rich in hits. Any-hit rate of the full collection: about 22%. Unless noted, the call rests on the fitted dose curve; in most records, active means well fitted inhibition curve with a large enough effect; inconclusive means small, poorly fitted or top-dose-only effect, or another doubt; inactive means no such curve, though single readings can be large or run the other way.

SMILES | Shiga toxin inh | Pf growth 96h | Pf growth 48h | CHX counter | LmPK inhibitor
C/C=C/c1ccc(OCC(=O)Nc2ccc(C(N)=O)cc2)c(OC)c1 | -6 | -20% | -11% | 1 | 0%
CC(=O)SCC(=O)N=c1sc2cc(F)ccc2n1C | 2 | 33% | -5% | -2 | 0%
Cc1cc(OCC(=O)NNC(=O)c2ccncc2)ccc1C(C)C | . | 10% | ? | . | .
O=C1c2ccccc2S(=O)(=O)N1CCS(=O)(=O)c1ccc(F)cc1 | 10 | 33% | 39% | 7 | 5%
CCOc1ccc(NC(=O)CN(C)C(=O)c2cc(C3CC3)nn2-c2ccccc2)cc1OCC | . | -11% | ? | . | .
CCCC(=O)NC(c1ccc(C)cc1)c1ccc2cccnc2c1O (centres undefined) | -6 | 32% | 3.7µM* | -1 | -2%
COc1ccc(OC)c(-n2c(-c3cccc(O)c3)n[nH]c2=S)c1 | -10 | -5% | 0.74µM* | 0 | 2µM*
Cc1nc2cc(C(=O)N3CCc4ccccc43)ccc2n1-c1ccc(F)c(F)c1 | -10 | 38% | -3% | -3 | -1%
CC(=O)Nc1ccc(NC(=O)C(C)Sc2nc3ccccc3c(=O)n2CC2CCCO2)cc1 (centres undefined) | . | -18% | ? | . | .
CC(OC(=O)CCCN=C1NS(=O)(=O)c2ccccc21)C(=O)Nc1ccccc1[N+](=O)[O-] (centres undefined) | . | -13% | -1% | . | .
COc1ccc(C(=O)NC(=S)NNC(=O)c2ccc(O)cc2)cc1[N+](=O)[O-] | 86* | -3% | 16% | 39* | 4%
O=C(NCCCCl)C1CC(=O)N(CCc2ccc(F)cc2)C1 (centres undefined) | -5 | 23% | 9% | -3 | -6%
COCCn1c(C)cc(C2=NNC(=Nc3ccccc3)SC2)c1C | 34 | -138% | ? | 23* | -27%
CC(=O)Nc1cccc(OCCCNS(=O)(=O)c2ccc(F)cc2)c1 | 9 | 12% | -2% | -2 | 4%
CCC(NC(=O)c1cc(COc2ccc(OC)cc2Cl)on1)c1ccncc1 (centres undefined) | 63 | ? | 11% | 64* | -11%
CCCC[C@@H]1CCCO[C@@](C(=O)NCc2ccccn2)(C(F)(F)F)C1 | -5 | . | . | -1 | .
COC(=O)c1ccc(-c2ccc(OC)c(C3C4C=CCC(C)C4C(=O)N3Cc3ccccc3)c2)cc1 (centres undefined) | 22 | . | . | -1 | .
COc1cccc(NC(=O)c2cc(-c3cccnc3)nc3c(Cl)cccc23)c1 | -8 | 1.9µM* | 2.1µM* | -3 | 1%
O=C1c2oc3ccc(Cl)cc3c(=O)c2C(c2cccc(Br)c2)N1CCO (centres undefined) | 8 | 1%[5.75 µM] | 12µM* | -3 | 5%
COc1ccc(C(=O)NNC(=O)CCc2ccccc2OC)cc1 | -8 | 55% | 18% | 2 | -4%
Cc1ccc(S(=O)(=O)CCC(=O)Nc2ccccc2C)cc1 | -7 | 96% | 0% | -2 | 2%
O=C(Nc1ccc(F)cc1)c1cc(-c2ccncc2)nc2c(Cl)cccc12 | -5 | 22% | 2.1µM* | -1 | 0%
N/C(=N\OC(=O)COc1ccccc1)c1cccnc1 | -18 | -9% | -17% | 2 | -3%
O=C(Cn1c(=O)n(Cc2ccco2)c(=O)c2c3c(sc21)CCCCC3)Nc1ccccc1 | 15 | 12µM* | ? | 6 | 2%
COc1ccc(C2C3=C(CC(C)(C)CC3=O)Oc3ncn(Cc4ccccc4)c(=N)c32)cc1 (centres undefined) | -12 | 13µM* | . | -6 | 6%
CCOc1cccc(CN2CCCC(CNC(=O)c3cccc(OC)c3OC)C2)c1 (centres undefined) | -12 | ? | ? | -1 | 8%
CCCNC(=O)c1ccccc1NC(=O)CN(c1ccccc1)S(=O)(=O)N(C)C | 9 | -11% | ? | -3 | 4%
CC(=O)N1CC(C)Sc2ccc(S(=O)(=O)NC3CCCCC3C)cc21 (centres undefined) | -1 | 7% | -19% | -3 | -6%
C[C@H](NC(=O)[C@@H]1Cc2ccccc2CN1)C(=O)Nc1ccc2c(c1)OCCO2 | 51* | -5% | -9% | 36* | 7%

Bioassay records as filed in PubChem BioAssay.
